Among all 96,000 compounds or so, about 200 (0.21%) were called active. Shown is part of a subset that was picked to be rich in actives. Values without a mark were called inactive.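 The calls were made as follows: active = inhibition at 2 µM at or above a set limit, the screen mean plus 3 SD (cut at about 24% in these data); inactive = the rest.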

A word on the inhibition: it is the change of the read-out against control, counted positive when it falls.

Tyrosine-protein phosphatase non-receptor type 22 (Homo sapiens), sequence (Q9Y2R2 whole entry, looked up, the tested form may be a part): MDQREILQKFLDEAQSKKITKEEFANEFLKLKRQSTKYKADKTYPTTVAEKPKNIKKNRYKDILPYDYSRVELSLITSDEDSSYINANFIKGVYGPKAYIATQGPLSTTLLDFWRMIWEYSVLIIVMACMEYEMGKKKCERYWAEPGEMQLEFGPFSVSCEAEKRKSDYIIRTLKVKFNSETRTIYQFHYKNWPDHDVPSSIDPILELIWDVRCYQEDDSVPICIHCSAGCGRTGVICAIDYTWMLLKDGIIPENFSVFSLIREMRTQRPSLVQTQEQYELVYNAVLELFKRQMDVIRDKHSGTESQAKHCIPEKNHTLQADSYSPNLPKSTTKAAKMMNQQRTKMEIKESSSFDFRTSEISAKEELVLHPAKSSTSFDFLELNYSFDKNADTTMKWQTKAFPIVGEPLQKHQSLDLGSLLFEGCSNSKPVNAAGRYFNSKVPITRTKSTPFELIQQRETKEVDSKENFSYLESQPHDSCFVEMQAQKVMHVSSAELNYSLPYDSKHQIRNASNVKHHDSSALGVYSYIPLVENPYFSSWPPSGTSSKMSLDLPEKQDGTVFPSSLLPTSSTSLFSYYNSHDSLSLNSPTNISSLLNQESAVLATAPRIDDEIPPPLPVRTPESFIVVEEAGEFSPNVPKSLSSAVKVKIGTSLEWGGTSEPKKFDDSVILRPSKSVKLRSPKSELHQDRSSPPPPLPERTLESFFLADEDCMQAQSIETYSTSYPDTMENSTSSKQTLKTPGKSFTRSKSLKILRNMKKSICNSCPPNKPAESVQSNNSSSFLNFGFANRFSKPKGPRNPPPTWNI

The experiment has as its target Tyrosine-protein phosphatase non-receptor type 22 (Homo sapiens) (UniProt Q9Y2R2). Put plainly: PTPN22 phosphatase inhibitors, primary screen, biochemical, DiFMUP fluorescence, 2 µM (AID 640).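 Also: 0% = DMSO with enzyme and 100% = enzyme fully blocked by orthovanadate.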 As to conditions: recombinant LYP catalytic domain, at 2 µM, active compounds read high.
As to `O=C(CN(c1ccccc1)S(=O)(=O)c1ccc(Cl)cc1)Nc1ccccc1C(=O)N1CCCC1`, the inhibition is 3%.
In the case of `COn1c(=O)c(=O)n(OC)c2ccccc21`, the inhibition was 3.4%.
For `Cc1ccc(N2CCN(/N=C/c3cccs3)CC2)cc1` the value was 9.9%.
Regarding `CCN1C(=O)/C(=C2/Sc3ccc(OC)cc3N2C)SC1=Nc1ccc(C)cc1`, the inhibition is -28%.
In the case of `Cc1oc(-c2ccccc2Cl)[n+]([O-])c1C`, the inhibition is -4.8%.
For `CCCn1c(C(Cc2ccccc2)NC(=O)COC)nc2ccccc21` (stereo not given) the value was -7.4%; for `COc1ccc(/C=N/Nc2nc3ccccc3c(=O)[nH]2)cc1`, 2.7%; for `COc1ccc(-n2cnc3cc(NCc4ccco4)ccc32)cc1`, 6.5%.
In the case of `O=C(CNC(=O)OCc1ccccc1)Oc1cc2oc(=O)cc(-c3ccccc3)c2cc1Cl` it was 7.8%.
Turning to `CCc1ccc2c(c1)C1(NN=C(c3ccccc3)S1)C(=O)N2` (stereo not given), the inhibition was 15.3%.
For the compound `CC(C)c1nc(-c2ccccn2)no1`, the inhibition is 4%.
With `CCOC(=O)c1nc(C)n(-c2ccc(Cl)cc2Cl)n1`, the inhibition is -1.3%.
For `CC(C)n1c(-c2cccs2)nc2ccccc21`, the inhibition is -3.5%.
For `CC(C)(C)NS(=O)(=O)c1ccc(NC(=O)NC2CCCCC2)cc1` the value was 13%; for `Cc1ccc(-c2cc(C(=O)NCC3CCCO3)c3ccccc3n2)o1` (stereo not given), 2.7%.
On to `COc1cccc(NC(=O)CN2CCN(c3nc(-c4cccc(OC)c4)cs3)CC2)c1`, for which the inhibition is 8.7%.
On to `COC(=O)CNS(=O)(=O)c1ccc(OC)cc1`, for which the inhibition is -2.1%.
As for `Cc1cnc(NC(=O)C2CCCC2)s1`, the inhibition is -5.5%.
In the case of `CCC(=O)NCCc1nc2ccccc2n1CC` it was -1%; in that of `C=CCN1C(=O)C(Cc2cccc(Cl)c2)S/C1=N/N=C/c1ccco1` (stereo not given), 8.9%.
Regarding `O=C(c1ccc(F)cc1)c1c[nH]c(C(=O)NCc2cccnc2)c1`, the inhibition is -21.4%.
For `CCOC(=O)c1[nH]c(C)c(C(=O)OCC(=O)N2c3ccccc3CC2C)c1C` (stereo not given) the value was 2.3%.
`CCOc1ccc(N=C2NC(=O)S/C2=C\c2ccc(O)cc2)cc1`: the inhibition is -3.4%.
For the compound `Cc1cc(-n2nc(C)cc2C)n2nc(C)c(-c3ccccc3)c2n1`, the inhibition is -2.6%.
For `CN1CCCN(S(=O)(=O)c2ccc3c(c2)OCCO3)CC1` the value was 14.9%; for `CCSc1nnc(NC(=O)Cc2ccccc2OC)s1`, 15.4%; for `CCCn1nnc(NC(=O)COc2ccc(CC)cc2)n1`, 14.5%.
Consider `COc1ccc(OCC(=O)NN2Cc3ccccc3C2=N)cc1`, for which the inhibition is 8.2%.
For `Cc1ccc(-n2c(C)cc(/C=N/Nc3ccc([N+](=O)[O-])cn3)c2C)c(C)c1` the value was 11.5%.
On to `CN(C)c1nc(N)nc(CSc2ccccn2)n1`, for which the inhibition is -6.7%.
In the case of `O=C1N=C(N2CCOCC2)S/C1=C\C=C/c1ccccc1` it was 0.2%.
For `N#Cc1ccccc1CN1C(=O)S/C(=C/c2cccn2-c2cccc(C(=O)O)c2)C1=O` the value was 32.6% (active); for `O=C(CCl)NNc1cccc(Cl)n1`, 2.9%; for `COCC(=O)Nc1ccc(Br)cc1`, -3.3%.
Turning to `c1ccc(-c2noc(-c3cccs3)n2)nc1`, the inhibition was 7.6%.
Consider `CCOC(=O)C1CN(S(=O)(=O)c2ccc(F)cc2)C1`, for which the inhibition was 8.4%.
As for `O=c1onc(-c2cccs2)n1Cc1ccccc1`, the inhibition was 6.3%.
`COc1ccc(-c2noc(CSc3ccc(C)cc3)n2)cc1`: the inhibition is 6.7%.
For `O=C1Nc2cc(Cl)c(Cl)cc2N(O)N1c1cc(Cl)cc(Cl)c1` the value was -15.4%.
In the case of `Cc1ccc(-c2nc3ccccc3[nH]2)cc1NC(=O)c1sc2ccccc2c1Cl`, the inhibition is 24.6% (active).
`Cc1ccc(CN2CCN(/N=C/c3ccco3)CC2)c(C)c1`: the inhibition was 6.2%.
In the case of `CC(=O)c1c(C)[nH]c(C(=O)NCc2ccc(C)cc2)c1C` it was 3.9%.
On to `O=C(Oc1ccccc1)Oc1ccc2c(c1)oc(=O)c1ccccc12`, for which the inhibition was -1.7%.
For `COc1ccc(S(=O)(=O)NCc2ccc(C(=O)N(C)Cc3ccco3)cc2)cc1` the value was -6%; for `O=C(Nc1ccon1)c1sc2ccccc2c1Cl`, -12.9%.
Turning to `Cc1cc2cc3c(N)[nH]nc3nc2cc1C`, the inhibition was -13.7%.
As for `COc1ccccc1NC(=O)CSc1nnc(C)n1CC1CCCO1` (stereo not given), the inhibition is -14.6%.
Regarding `N#CC1=C(N)N(c2ccc(F)cc2)C(=O)C1`, the inhibition is 7%.
On to `COc1ccc(/C(O)=C2\C(=O)C(=O)N(Cc3ccco3)C2c2ccc(OC)cc2OC)cc1` (stereo not given), for which the inhibition was 3%.
Take `O=C(Nc1ccccc1)O/N=C1\CCCCC1c1ccc([N+](=O)[O-])cc1[N+](=O)[O-]` (stereo not given): the inhibition was -11%.
Regarding `O=C(CC(O)(C(F)(F)F)C(F)(F)F)Nc1ccc(Cl)c(Cl)c1`, the inhibition is -2.3%.
Consider `Cc1ccc2nc(SC(C)C(=O)NCc3ccco3)[nH]c2c1` (stereo not given), for which the inhibition is -3.6%.
For `c1ccc(CC2CCN(c3nc4ccccc4n4cnnc34)CC2)cc1` the value was 7.3%; for `Nc1c(-c2cccc(Cl)c2)cnn1-c1cccc([N+](=O)[O-])c1`, -9.9%.
For `CCOc1c2ccc(C(=O)NCc3ccc4c(c3)OCO4)cc2nn1C` the value was -4.3%; for `CC(=O)c1cnc(SCCN2C(=O)c3ccccc3C2=O)nc1C`, -4.7%; for `Cc1cc(/C=C2/SC(=O)N(CC(=O)OC(C)C)C2=O)c(C)n1C`, 9.2%.
In the case of `O=C(ON=C1CCN(S(=O)(=O)c2ccccc2)CC1)c1ccc(Cl)cc1` it was -19.3%.
With `CCOC(=O)c1nc(Nc2ccc(C(=O)OC)cc2)c2ccccc2n1`, the inhibition was 1.7%.
In the case of `CCn1nccc1C(=O)Nc1ccc(Cl)c(Cl)c1` it was -0.3%.
In the case of `O=Cc1c(N2CCN(c3cccc(Cl)c3)CC2)nc2ccccn2c1=O` it was -12.5%.
`O=C(/C=C/Sc1ncn[nH]1)c1ccc(Cl)cc1`: the inhibition was -5.9%.
For `Cc1nnc(NC(=O)Nc2ccc(Cl)c(Cl)c2)s1` the value was 24.4% (active); for `CC(C)(C)NC(=O)CN(Cc1cccs1)C(=O)CNS(=O)(=O)c1ccccc1`, -1.7%; for `O=[N+]([O-])c1ccc(N2CCN(S(=O)(=O)c3ccc4ccccc4c3)CC2)cc1NCc1ccco1`, 4.1%.

The values are drawn from PubChem BioAssay AID640 (Columbia University Molecular Screening Center, 2007).
